Results filed as inconclusive are left out. The source holds several records for some structures; these can differ, active in one and inactive in another. Activity calls are given as the source filed them. Unless noted, calls come from the whole dose curve; as a rule, active = well fitted curve in the direction sought with a large enough effect; inconclusive = small, poorly fitted or top-dose-only effect, or another doubt; inactive = no such curve, though single readings can be large; an effect the other way counts as inactive or inconclusive.
How the values were obtained:
[1] = Cytometric Cell-Based qHTS for Inhibitors of the mTORC1 Signaling Pathway in MEF (Tsc2-/-, p53-/-) Cells (AID 2660);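 note: Tsc2 and p53 null MEFs carrying empty vector with compound for 24 h; percent of cells above a phospho-rpS6 to PI ratio cutoff in each well; series mostly up to about 38 µM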
Method in brief: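 Immunofluorescence qHTS of rpS6 Ser235/236 phosphorylation: MEFs (Tsc2-/-, p53-/-) treated 24 h, 37 C, in DMEM + 10% FBS. Alexa-488 signal normalized to PI count, referenced to rapamycin (7.5 nM) and DMSO; PI cell number recorded for viability.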

[2] = High Content Imaging Cell-Based qHTS for Inhibitors of the mTORC1 Signaling Pathway in MEF (Tsc2-/-, p53-/-) Cells (AID 2666);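 note: percent of cells scored positive for phospho-rpS6 Ser235/236 immunostaining by imaging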
Method in brief: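 Cells were plated, dosed with compound after 24 hrs, and incubated another 24 hrs at 37 degree Celsius. Fixed cells were immunostained for phospho-rpS6 Ser235/236 and counterstained, and the normalized signal was scored as % active cells against rapamycin and DMSO controls.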

[3] = High Content Imaging Cell-Based qHTS for Inhibitors of the mTORC1 Signaling Pathway in MEF Cells (AID 2667);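 note: Tsc2-/- p53-/- MEFs stably re-expressing wild-type Tsc2 exposed 24 h; series mostly up to about 38 µM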
Method in brief: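 Immunofluorescence for rpS6 phosphorylation in MEFs of Tsc2-/-, p53-/- background rescued with WT Tsc2. Compound exposure lasted 24 hrs. Inhibition was scored against rapamycin-treated control wells.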

[4] = Cytometry Cell-Based qHTS for Inhibitors of the mTORC1 Signaling Pathway in MEF cells (AID 2668);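 note: Tsc2-/- p53-/- mouse embryonic fibroblasts stably re-expressing wild-type Tsc2; percent cells positive for phospho-rpS6 Ser235/236 relative to propidium iodide stain; series mostly up to about 38 µM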
Method in brief: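 Tsc2-/-, p53-/- MEFs re-expressing WT Tsc2; cpd 24 hrs, 37 degree Celsius; PFA fix, Alexa-488 p-rpS6 (Ser235/236) Ab 2 hrs RT, PI counterstain; Acumen 488nm scan; p-S6/PI ratio → % positive cells; PI count = viability.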

[5] = Validation screen for small molecules that induce DNA re-replication in MCF 10A normal breast cells (AID 463097); note: nearly all actives have a fitted effect of over 60% in size; note: potency is the fitted concentration of half-maximal effect
Method in brief: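 Image-based qHTS: normal breast cells are incubated with compound for 48 hr, stained with Hoechst, and scanned for total nuclear fluorescence. Compounds raising the fraction of nuclei with elevated DNA content count as re-replication inducers.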

[6] = target: Ubiquitin carboxyl-terminal hydrolase 2 (Homo sapiens) (UniProt O75604); assay: qHTS Validation Assay for Inhibitors of Ubiquitin-specific Protease USP2a Using CHOP2 as the Reporter (AID 463106)
Method in brief: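 10nM USP2 core + cpd, 30min RT; add 25nM Ub-CHOP2/25nM substrate; 60min RT; FI 485/531nm. Buffer Tris pH 8.0, CaCl2, BME, CHAPS. Norm. to NEM = 100% inhibition; time-zero read flags fluorescent artifacts.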

[7] = target: Tumor susceptibility gene 101 protein (Homo sapiens) (UniProt Q99816); assay: qHTS Validation Assay for Iinhibitors of HIV-1 Budding by Blocking the Interaction of PTAP/TSG101 (AID 485342; calls by dose curve)
Method in brief: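 Binding of a FITC-tagged PTAP-motif peptide (50 nM) to the Tsg101 binding domain (10 uM) is monitored by fluorescence polarization. Compounds are pin-delivered before peptide addition, and incubation runs 20 min at room temperature.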

[8] = qHTS Validation Assay to Find Inhibitors of Chronic Active B-Cell Receptor Signaling (AID 485345; active = well fitted curve in the direction sought with a large enough effect in the main read-out, with a control signal flat, not every such curve was filed as active)
Method in brief: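 Read-out: ratio of filter-corrected green (IkappaBalpha fusion) to red (native) luciferase signal in doxycycline-induced TMD8 cells after 4 h at 37C. Titration spanned 46 uM–3 nM; Data were normalised to basal cells and 10 uM MG-132 wells.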

[9] = target: Beta-2 adrenergic receptor (Homo sapiens) (UniProt P07550); assay: qHTS validation assay of beta-arrestin-biased ligands of beta2-adrenergic receptor (AID 485366)
Method in brief: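 Arrestin-recruitment (Tango) reporter: ligand-bound beta2-AR recruits beta-arrestin, releasing tTA, which upregulates luciferase. Titrations of up to 46 microM incubated 18 hr at 37 degrees C before luminescent readout.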

[10] = target: ATP-dependent 6-phosphofructokinase (Trypanosoma brucei brucei) (UniProt O15648); assay: qHTS Validation Assay to Find Inhibitors of T. brucei phosphofructokinase (AID 485368); note: potency is the fitted concentration of half-maximal effect
Method in brief: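 Steps: substrate mix (0.5 mM F6P, 0.1 mM ATP, MgCl2, TEA pH 8.0); compound; 1.25 nM T. brucei PFK; 45 min RT; ATP depletion 10 min; ADP-to-ATP detection 10 min; luminescence read; curve fitting and classification.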

[11] = Quantitative high throughput screen for delayed death inhibitors of the malarial parasite plastid, 96 hour incubation (AID 488745); note: nearly all actives have a fitted effect of over 70% in size; note: potency is the fitted concentration of half-maximal effect
Method in brief: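 P. falciparum carrying an integrated firefly luciferase reporter, grown in erythrocytes (2% hematocrit, 0.1% parasitemia final) in RPMI 1640/0.5% Albumax, was exposed to compound for 96 h (two generations) at 37 C, 5% CO2. Luminescence decrease indicated growth inhibition.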

[12] = Quantitative high throughput screen for delayed death inhibitors of the malarial parasite plastid, 48 hour incubation (AID 488752); note: nearly all actives have a fitted effect of over 65% in size
Method in brief: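 Erythrocytes infected with P. falciparum carrying an integrated firefly luciferase reporter (2% hematocrit, 0.1% parasitemia final) were exposed to compounds in RPMI 1640/0.5% Albumax for 48 h at 37 C, 5% CO2. Growth inhibition was scored as reduced luminescence.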

[13] = target: Thioredoxin reductase 1, cytoplasmic (Rattus norvegicus) (UniProt O89049); assay: qHTS Assay for Substrates of Mammalian Selenoprotein Thioredoxin Reductase 1 (TrxR1) (AID 488772);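 note: NADPH fluorescence in the first read after selenite addition and not the 8 min delta; series mostly up to about 57 µM; a drop in NADPH fluorescence below the no-compound background marks a TrxR1 substrate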
Method in brief: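 Quantitative HTS in Tris-HCl buffer at pH 7.5 with EDTA and Tween-20, using rat TrxR1, 400 uM NADPH and 400 uM selenite (final). A fall in initial NADPH fluorescence relative to background marked substrate behaviour.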

[14] = target: Thioredoxin reductase 1, cytoplasmic (Rattus norvegicus) (UniProt O89049); assay: qHTS Assay for Inhibitors of Mammalian Selenoprotein Thioredoxin Reductase 1 (TrxR1) (AID 488773); details: Potency: inhibition;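 note: drop in NADPH fluorescence over an 8 min run after selenite addition; series mostly up to about 57 µM; nearly all actives have a fitted effect of over 40% in size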
Method in brief: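 Steps: enzyme (90 nM) plus NADPH (400 uM final), 5 min at ~22 deg C; compound added, 15 min; selenite (400 uM final) added; fluorescence followed for 8 min. Concentration-response curves derived from the normalized delta values.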

[15] = target: Flap endonuclease 1 (Homo sapiens) (UniProt P39748); assay: qHTS Validation Assay for the Inhibitors of Human Flap endonuclease 1 (FEN1) (AID 488816)
Method in brief: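 Readings taken at 0 and 15 min after starting the reaction with 50 nM (final) substrate supplied the signal. Compounds had first sat with 10 nM FEN1 reagent for 15 min at room temperature. Values come from Hill-equation concentration-response fits.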

[16] = target: M-phase phosphoprotein 8 (Homo sapiens) (UniProt Q99549); assay: qHTS Validation Assay for Inhibitors for MPP8 Chromodomain Interactions with Methylated Histone Tails (AID 488949); note: nearly all actives have a fitted effect of over 55% in size; note: potency is the fitted concentration of half-maximal effect
Method in brief: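 50 nM MPP8 + 50 nM b-H3K9me3 peptide, PBS pH 7.4/0.01% Tween-20, 30 min RT; + cpd 30 min RT; + AlphaScreen donor/Ni-chelate acceptor beads 10 ug/mL final, 30 min dark; luminescence read.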

[17] = target: Methanococcus maripaludis chaperonin (MmCpn) (UniProt Q6LX38); assay: High-Throughput Screening for Modulators of Cytosolic Chaperonin Activity: MmCpn Primary Screen (AID 488978);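 note: 50 nM MmCpn enzyme hydrolysing 30 µM ATP at 37 °C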
Method in brief: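 Steps: chaperonin 50 nM final; add compound, 5 min RT; start with ATP, 30 uM final; hold 10 min at 37C; add ADP Transcreener HTRF reagent, 5 min; read ex 320, em 590 and 665 nm.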

[18] = target: Chromobox protein homolog 1 (Homo sapiens) (UniProt P83916); assay: qHTS Validation Assay for Inhibitors of HP1-beta Chromodomain Interactions with Methylated Histone Tails (AID 488953); note: nearly all actives have a fitted effect of over 50% in size; note: potency is the fitted concentration of half-maximal effect
Method in brief: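 HP1-beta (50 nM) was preincubated 30 min at room temperature with biotinylated H3(1-18)K9me3 peptide (50 nM) in PBS pH 7.4, 0.01% Tween-20, then with compounds 30 min. AlphaScreen signal was read after streptavidin donor/nickel chelate acceptor beads (10 ug/mL final).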

[19] = target: DNA polymerase III PolC-type (Bacillus subtilis (strain 168)) (UniProt P13267); assay: qHTS Validation Assay for the Inhibitors of DNA Replication in Gram-Positive Bacteria (AID 485295);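 note: reconstituted holoenzyme with PolC plus beta clamp SSB and primase; PicoGreen fluorescence of double-stranded DNA made on primed circular M13 template; series mostly up to about 57 µM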
Method in brief: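 First, compound is mixed with the reconstituted replication complex and held at room temperature. Next, circular single-stranded M13Gori with nucleotides starts synthesis. Finally, PicoGreen in EDTA halts the reaction and stains double-stranded product for fluorescence reading.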

Measured: Potency

Methanococcus maripaludis chaperonin (MmCpn), sequence (Q6LX38 1-543): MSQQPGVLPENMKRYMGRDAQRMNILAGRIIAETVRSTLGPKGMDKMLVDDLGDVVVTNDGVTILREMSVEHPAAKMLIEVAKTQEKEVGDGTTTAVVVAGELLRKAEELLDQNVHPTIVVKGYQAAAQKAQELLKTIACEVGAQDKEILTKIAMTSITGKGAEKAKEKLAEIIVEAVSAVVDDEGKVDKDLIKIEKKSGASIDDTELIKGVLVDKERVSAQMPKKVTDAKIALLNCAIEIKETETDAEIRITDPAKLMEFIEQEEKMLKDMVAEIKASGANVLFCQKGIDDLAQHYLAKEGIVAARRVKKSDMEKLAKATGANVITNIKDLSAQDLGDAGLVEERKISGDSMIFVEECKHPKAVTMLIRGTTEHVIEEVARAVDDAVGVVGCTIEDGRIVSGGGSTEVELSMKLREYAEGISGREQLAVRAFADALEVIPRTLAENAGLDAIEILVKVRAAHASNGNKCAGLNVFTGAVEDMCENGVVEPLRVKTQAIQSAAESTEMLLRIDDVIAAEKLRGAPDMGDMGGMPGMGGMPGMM
Flap endonuclease 1 (Homo sapiens), sequence (P39748 whole entry, looked up): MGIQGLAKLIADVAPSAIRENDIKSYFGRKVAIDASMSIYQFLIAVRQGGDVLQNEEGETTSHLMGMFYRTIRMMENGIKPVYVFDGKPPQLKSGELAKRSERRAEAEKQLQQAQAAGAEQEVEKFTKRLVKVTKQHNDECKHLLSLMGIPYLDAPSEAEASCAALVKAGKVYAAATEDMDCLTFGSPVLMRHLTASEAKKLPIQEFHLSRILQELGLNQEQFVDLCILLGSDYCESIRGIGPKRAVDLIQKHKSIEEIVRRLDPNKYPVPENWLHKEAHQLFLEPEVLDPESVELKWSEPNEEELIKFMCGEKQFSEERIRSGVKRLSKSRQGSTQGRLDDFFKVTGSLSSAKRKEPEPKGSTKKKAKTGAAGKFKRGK
Beta-2 adrenergic receptor (Homo sapiens), sequence (P07550 whole entry, looked up): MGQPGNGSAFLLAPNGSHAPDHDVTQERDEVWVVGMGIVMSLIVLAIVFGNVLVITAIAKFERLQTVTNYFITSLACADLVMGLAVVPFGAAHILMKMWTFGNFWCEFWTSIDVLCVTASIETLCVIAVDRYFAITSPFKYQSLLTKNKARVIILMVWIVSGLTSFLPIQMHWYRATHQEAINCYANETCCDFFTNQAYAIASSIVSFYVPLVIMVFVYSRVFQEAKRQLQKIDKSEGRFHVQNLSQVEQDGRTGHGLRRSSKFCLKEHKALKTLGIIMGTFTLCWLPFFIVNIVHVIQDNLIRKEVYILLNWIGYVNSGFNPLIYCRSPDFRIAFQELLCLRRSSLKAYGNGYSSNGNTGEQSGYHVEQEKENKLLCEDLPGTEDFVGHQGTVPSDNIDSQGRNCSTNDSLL
Chromobox protein homolog 1 (Homo sapiens), sequence (P83916 whole entry, looked up): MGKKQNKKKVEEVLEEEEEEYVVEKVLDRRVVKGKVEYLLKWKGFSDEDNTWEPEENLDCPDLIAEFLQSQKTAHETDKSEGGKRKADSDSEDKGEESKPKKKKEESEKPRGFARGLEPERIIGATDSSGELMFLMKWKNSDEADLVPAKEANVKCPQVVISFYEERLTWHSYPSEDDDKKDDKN
Tumor susceptibility gene 101 protein (Homo sapiens), sequence (Q99816 whole entry, looked up, the tested form may be a part): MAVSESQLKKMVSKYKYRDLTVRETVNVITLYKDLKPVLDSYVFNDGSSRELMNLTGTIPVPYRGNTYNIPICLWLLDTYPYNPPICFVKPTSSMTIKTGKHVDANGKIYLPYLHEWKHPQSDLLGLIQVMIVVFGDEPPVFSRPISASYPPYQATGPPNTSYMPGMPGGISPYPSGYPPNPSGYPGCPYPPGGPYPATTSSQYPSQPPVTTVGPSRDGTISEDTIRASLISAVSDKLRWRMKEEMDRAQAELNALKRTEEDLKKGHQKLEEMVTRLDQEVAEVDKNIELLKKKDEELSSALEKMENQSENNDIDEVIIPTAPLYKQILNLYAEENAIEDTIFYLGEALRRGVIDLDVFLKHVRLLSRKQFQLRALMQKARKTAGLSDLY
Ubiquitin carboxyl-terminal hydrolase 2 (Homo sapiens), sequence (O75604 whole entry, looked up): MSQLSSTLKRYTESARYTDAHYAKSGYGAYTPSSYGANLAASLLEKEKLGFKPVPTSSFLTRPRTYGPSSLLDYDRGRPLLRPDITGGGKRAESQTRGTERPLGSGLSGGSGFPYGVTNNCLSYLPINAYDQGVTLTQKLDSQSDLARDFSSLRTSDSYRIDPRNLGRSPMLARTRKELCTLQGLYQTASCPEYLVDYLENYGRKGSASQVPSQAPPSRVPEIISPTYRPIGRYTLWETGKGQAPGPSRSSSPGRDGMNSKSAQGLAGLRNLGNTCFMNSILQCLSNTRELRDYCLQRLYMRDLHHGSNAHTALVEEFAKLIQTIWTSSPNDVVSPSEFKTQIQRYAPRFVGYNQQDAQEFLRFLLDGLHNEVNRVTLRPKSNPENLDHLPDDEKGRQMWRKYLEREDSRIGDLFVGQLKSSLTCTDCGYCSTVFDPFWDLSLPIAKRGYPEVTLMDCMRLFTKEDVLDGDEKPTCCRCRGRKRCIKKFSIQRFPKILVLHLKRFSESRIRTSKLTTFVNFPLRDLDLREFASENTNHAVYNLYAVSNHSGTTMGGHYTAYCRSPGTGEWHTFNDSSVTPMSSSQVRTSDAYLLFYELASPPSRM
DNA polymerase III PolC-type (Bacillus subtilis (strain 168)), sequence (P13267 whole entry, looked up): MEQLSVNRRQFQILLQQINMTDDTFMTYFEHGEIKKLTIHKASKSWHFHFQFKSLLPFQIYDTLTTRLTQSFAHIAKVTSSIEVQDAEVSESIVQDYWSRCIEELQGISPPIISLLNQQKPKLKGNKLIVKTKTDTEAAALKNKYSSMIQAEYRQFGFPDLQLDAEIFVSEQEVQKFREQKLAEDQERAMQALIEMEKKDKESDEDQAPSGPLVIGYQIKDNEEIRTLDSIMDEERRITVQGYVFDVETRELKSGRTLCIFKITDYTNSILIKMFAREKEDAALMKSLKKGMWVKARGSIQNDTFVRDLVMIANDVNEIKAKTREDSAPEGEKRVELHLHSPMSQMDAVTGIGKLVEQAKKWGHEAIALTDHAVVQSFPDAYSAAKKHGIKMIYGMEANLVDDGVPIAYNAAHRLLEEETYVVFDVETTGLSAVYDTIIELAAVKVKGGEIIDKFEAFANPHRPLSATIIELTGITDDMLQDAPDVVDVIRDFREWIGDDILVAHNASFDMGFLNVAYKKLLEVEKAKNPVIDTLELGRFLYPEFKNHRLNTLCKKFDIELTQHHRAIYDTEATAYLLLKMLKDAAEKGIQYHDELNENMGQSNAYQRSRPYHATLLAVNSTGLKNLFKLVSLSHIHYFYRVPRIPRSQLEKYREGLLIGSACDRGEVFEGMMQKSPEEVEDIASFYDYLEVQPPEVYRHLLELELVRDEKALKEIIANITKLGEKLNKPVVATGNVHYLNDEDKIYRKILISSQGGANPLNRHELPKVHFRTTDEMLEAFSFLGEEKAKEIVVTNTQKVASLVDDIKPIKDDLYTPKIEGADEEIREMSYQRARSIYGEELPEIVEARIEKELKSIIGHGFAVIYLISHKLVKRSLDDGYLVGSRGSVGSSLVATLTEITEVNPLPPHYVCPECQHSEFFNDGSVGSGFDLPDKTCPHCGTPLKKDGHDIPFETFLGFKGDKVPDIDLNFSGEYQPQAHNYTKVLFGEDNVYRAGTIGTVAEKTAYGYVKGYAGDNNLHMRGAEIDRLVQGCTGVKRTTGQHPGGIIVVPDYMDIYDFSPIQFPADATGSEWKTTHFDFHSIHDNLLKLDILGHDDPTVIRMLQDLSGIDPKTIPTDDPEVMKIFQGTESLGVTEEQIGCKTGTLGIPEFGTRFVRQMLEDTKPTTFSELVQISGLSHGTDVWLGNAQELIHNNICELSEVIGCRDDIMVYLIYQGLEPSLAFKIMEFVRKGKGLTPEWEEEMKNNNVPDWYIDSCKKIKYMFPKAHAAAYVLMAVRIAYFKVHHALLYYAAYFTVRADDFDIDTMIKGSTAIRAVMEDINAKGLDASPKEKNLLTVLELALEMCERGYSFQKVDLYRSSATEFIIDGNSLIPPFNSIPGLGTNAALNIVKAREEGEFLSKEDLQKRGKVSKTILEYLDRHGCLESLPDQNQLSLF
Thioredoxin reductase 1, cytoplasmic (Rattus norvegicus), sequence (O89049 whole entry, looked up): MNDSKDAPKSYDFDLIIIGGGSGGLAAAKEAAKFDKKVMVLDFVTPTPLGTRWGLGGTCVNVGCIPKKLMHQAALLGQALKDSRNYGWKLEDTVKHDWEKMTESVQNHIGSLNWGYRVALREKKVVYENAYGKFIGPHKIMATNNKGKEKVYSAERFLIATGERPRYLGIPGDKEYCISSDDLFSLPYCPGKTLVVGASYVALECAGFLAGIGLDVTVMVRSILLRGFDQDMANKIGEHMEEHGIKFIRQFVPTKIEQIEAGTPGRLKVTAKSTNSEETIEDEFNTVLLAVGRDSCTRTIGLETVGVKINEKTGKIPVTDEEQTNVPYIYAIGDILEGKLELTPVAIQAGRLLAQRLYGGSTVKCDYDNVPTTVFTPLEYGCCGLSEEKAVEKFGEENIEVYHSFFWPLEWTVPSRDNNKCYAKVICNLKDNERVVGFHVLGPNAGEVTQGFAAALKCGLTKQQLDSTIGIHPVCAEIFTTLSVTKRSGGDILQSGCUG
ATP-dependent 6-phosphofructokinase (Trypanosoma brucei brucei), sequence (O15648 whole entry, looked up): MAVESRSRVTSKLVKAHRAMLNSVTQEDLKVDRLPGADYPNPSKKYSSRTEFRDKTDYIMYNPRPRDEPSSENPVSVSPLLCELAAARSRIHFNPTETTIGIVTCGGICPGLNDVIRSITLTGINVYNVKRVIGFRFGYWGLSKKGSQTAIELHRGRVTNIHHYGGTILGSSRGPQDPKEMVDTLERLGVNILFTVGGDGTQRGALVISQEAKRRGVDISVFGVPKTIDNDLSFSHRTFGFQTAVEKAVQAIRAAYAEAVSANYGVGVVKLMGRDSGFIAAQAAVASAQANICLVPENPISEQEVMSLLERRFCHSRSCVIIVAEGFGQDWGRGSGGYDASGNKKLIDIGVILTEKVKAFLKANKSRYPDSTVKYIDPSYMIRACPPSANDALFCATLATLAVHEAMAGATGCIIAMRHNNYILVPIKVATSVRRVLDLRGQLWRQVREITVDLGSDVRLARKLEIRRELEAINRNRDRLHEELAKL

CSC(N)=NCCC[C@H](N)C(=O)O
not listed: [18] | [19]
inactive: all other assays above

c1ccc2nc(C3=NCCN3)ccc2c1
not listed: [10] | [15] | [16] | [19]
inactive: all other assays above

Cc1nc(N=Nc2cc(S(=O)(=O)O)c3cc([N+](=O)[O-])cc(S(=O)(=O)O)c3c2)c(COP(=O)(O)O)c(C=O)c1O
active: [10] 7.57 µM | [16] 10 µM | [18] 28.2 µM
not listed: [12] | [14] | [15] | [19]
inactive: all other assays above

OCC1NCC(O)C(O)C1O (stereo not given)
not listed: [6] | [10]
inactive: all other assays above

O=C(O)C1CCCNC1 (stereo not given)
not listed: [6] | [10] | [18]
inactive: all other assays above

CC(=O)NNC(=O)N1Cc2ccccc2Oc2ccc(Cl)cc21
not listed: [6]
inactive: all other assays above

Nc1nc2[nH]c(=O)cnc2c(=O)[nH]1
not listed: [7] | [10] | [13] | [14] | [15] | [16] | [18] | [19]
inactive: all other assays above

N[C@@H](CCCC(=O)O)C(=O)O
not listed: [6] | [10]
inactive: all other assays above

O=c1onc2n1-c1cc(Br)ccc1OC2
not listed: [7] | [8] | [9] | [13] | [18]
inactive: all other assays above

NCCCCN
not listed: [6] | [10] | [13]
inactive: all other assays above

O=C1C2C=CC=CC2=NC(=S)N1CCN1CCC(=C(c2ccc(F)cc2)c2ccc(F)cc2)CC1 (stereo not given)
active: [5] 7.08 µM
50.1 µM (active) and inactive: [16]
not listed: [10] | [11] | [18] | [19]
inactive: all other assays above

CC[C@H](NC(=O)c1c(C)c(-c2ccccc2)nc2ccccc12)c1ccccc1
active: [11] 3.7 µM
not listed: [10] | [12] | [18] | [19]
inactive: all other assays above

O=C(O)C1CCNCC1
not listed: [6] | [10] | [11] | [16]
inactive: all other assays above

OC[C@H]1O[C@@H](n2cnc3cncnc32)[C@H](O)[C@@H]1O
active: [11] 3.29 µM
not listed: [7] | [12] | [19]
inactive: all other assays above

N=S(=O)(O)Cc1noc2ccccc12
not listed: [19]
inactive: all other assays above

O=c1ccn([C@@H]2O[C@H](COP(=O)(O)OP(=O)(O)O)[C@@H](O)[C@H]2O)c(=O)[nH]1
not listed: [8] | [10] | [13] | [19]
inactive: all other assays above
